Where “and” joins values, the source holds several entries; their conditions need not be identical. Identical values can stand only once. Results filed as inconclusive are left out. Unmarked numbers belong to inactive results. Calls of active or inactive are those of the source. Calls come from the whole dose curve; as a rule, active = well fitted curve in the direction sought with a large enough effect; inconclusive = small, poorly fitted or top-dose-only effect, or another doubt; inactive = no such curve, though single readings can be large; an effect the other way counts as inactive or inconclusive.
Tests used:
[1] = biological target: Cellular tumor antigen p53 (Homo sapiens) (UniProt P04637); assay: Primary qHTS for small molecule compounds that upregulate eGFP-tagged delta133p53alpha (in N-terminal) cells. (AID 2060322); settings: NCI-H358 eGFP-delta133p53alpha fluorescence, 24 h; activation: stronger effect = higher value; note: nearly all actives have a fitted effect of over 75% in size; note: potency is the fitted concentration of half-maximal effect;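 for activation: cells pre-induced with doxycycline then dosed without doxycycline; series mostly up to about 56 µM; 0% = DMSO vehicle and 100% = reference activator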
Sequence of Cellular tumor antigen p53 (Homo sapiens) (P04637 whole entry, looked up): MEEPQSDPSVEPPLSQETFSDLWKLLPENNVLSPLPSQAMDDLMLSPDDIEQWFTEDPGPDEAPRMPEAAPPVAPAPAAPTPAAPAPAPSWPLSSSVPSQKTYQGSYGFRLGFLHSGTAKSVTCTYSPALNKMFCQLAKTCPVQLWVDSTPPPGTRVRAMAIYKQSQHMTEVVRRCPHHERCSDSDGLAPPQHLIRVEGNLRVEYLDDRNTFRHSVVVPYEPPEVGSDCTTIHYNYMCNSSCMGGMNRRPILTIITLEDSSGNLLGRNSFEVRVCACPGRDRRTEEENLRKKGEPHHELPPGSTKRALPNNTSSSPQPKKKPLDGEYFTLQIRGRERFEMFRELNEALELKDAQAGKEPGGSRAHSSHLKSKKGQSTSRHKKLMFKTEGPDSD
Method in brief: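 NCI-H358 cells pre-induced 24 h with 10 ng/ml doxycycline for eGFP-delta133p53alpha, plated dox-free and exposed 24 h at 37C to titrated compounds. Fixed, Hoechst-stained; gated GFP peak intensity by laser scanning cytometry, normalized to DMSO (0%) and 57.5 uM 5-azacytidine (100%).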

[2] = biological target: Aldehyde dehydrogenase, mitochondrial (Homo sapiens) (UniProt P05091); assay: qHTS for Inhibitors of the Aldehyde Dehydrogenase Family (ALDH2) Primary screen (AID 2061308);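 note: plate controls were vehicle for no effect and reference inhibitor for full effect; nearly all actives have a fitted effect of over 55% in size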
[3] = BET inhibitor-based combinations targeting novel dependencies in MECOM-rearranged (r) AML: OCI-AML3 cell line (AID 2202232); settings: Potency: OCI-AML3 viability; note: nearly all actives have a fitted effect of over 35% in size; note: potency is the fitted concentration of half-maximal effect
Method in brief: (§1)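 500 cells/well; 11-pt dose curve; 48 h, standard incubator; CellTiter-Glo luminescence after 15 min RT; DMSO/empty-well normalization; AUC plus Z-AUC (mean-centered within each line).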

[4] = BET inhibitor-based combinations targeting novel dependencies in MECOM-rearranged (r) AML: MV-4-11 cell line (AID 2202233); note: potency is the fitted concentration of half-maximal effect; nearly all actives have a fitted effect of over 45% in size
Method in brief: (§2)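 Cells were plated at 500 per well and exposed to each drug across an 11-point dose range for 48 hr at standard incubator conditions. Viability was read by CellTiter-Glo luminescence, and activity was expressed as AUC and per-cell-line Z-transformed AUC.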

[5] = BET inhibitor-based combinations targeting novel dependencies in MECOM-rearranged (r) AML: AML-191 cell line (AID 2202236; note: nearly all actives have a fitted effect of over 35% in size; note: potency is the fitted concentration of half-maximal effect)
Method in brief: as §1

[6] = BET inhibitor-based combinations targeting novel dependencies in MECOM-rearranged (r) AML: AML-194 cell line (AID 2202237; note: nearly all actives have a fitted effect of over 40% in size; note: potency is the fitted concentration of half-maximal effect)
Method in brief: as §1

[7] = BET inhibitor-based combinations targeting novel dependencies in MECOM-rearranged (r) AML: SET-2 cell line (AID 2202231); settings: SET-2 AML cells viability, CellTiter-Glo luminescence, 48 h; viability: stronger effect = lower value, concentration not given here; note: nearly all actives have a fitted effect of over 35% in size; note: potency is the fitted concentration of half-maximal effect;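 for viability: plate controls were DMSO treated cells for no effect and wells without cells for full effect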
Method in brief: as §1

[8] = BET inhibitor-based combinations targeting novel dependencies in MECOM-rearranged (r) AML: HNT-34 cell line (AID 2202234); note: nearly all actives have a fitted effect of over 35% in size; note: potency is the fitted concentration of half-maximal effect
Method in brief: as §2

[9] = BET inhibitor-based combinations targeting novel dependencies in MECOM-rearranged (r) AML: UCSD-AML1 cell line (AID 2202235); note: nearly all actives have a fitted effect of over 40% in size; note: potency is the fitted concentration of half-maximal effect
Method in brief: as §2

[10] = biological target: Retinaldehyde dehydrogenase 3 (Homo sapiens) (UniProt P47895); assay: qHTS for Inhibitors of the Aldehyde Dehydrogenase Family (ALDH1A3) Validation screen (AID 2061312); note: nearly all actives have a fitted effect of over 45% in size; note: potency is the fitted concentration of half-maximal effect
[11] = biological target: Retinaldehyde dehydrogenase 3 (Homo sapiens) (UniProt P47895); assay: qHTS for Inhibitors of the Aldehyde Dehydrogenase Family (ALDH1A3) Primary screen (AID 2061315);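 note: plate controls were DMSO vehicle for no effect and reference inhibitor for full effect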
[12] = biological target: Retinaldehyde dehydrogenase 3 (Homo sapiens) (UniProt P47895); assay: qHTS for Inhibitors of the Aldehyde Dehydrogenase Family (ALDH1A3) Confirmatory screens (AID 2061311); note: potency is the fitted concentration of half-maximal effect; nearly all actives have a fitted effect of over 60% in size
[13] = biological target: Aldehyde dehydrogenase 1A1 (Homo sapiens) (UniProt P00352); assay: qHTS for Inhibitors of the Aldehyde Dehydrogenase Family (ALDH1A1) Confirmatory screens (AID 2061316); note: potency is the fitted concentration of half-maximal effect; nearly all actives have a fitted effect of over 65% in size
[14] = biological target: Retinal dehydrogenase 2 (Homo sapiens) (UniProt O94788); assay: qHTS for Inhibitors of the Aldehyde Dehydrogenase Family (ALDH1A2) Confirmation screens (AID 2061314); note: potency is the fitted concentration of half-maximal effect; nearly all actives have a fitted effect of over 65% in size

For `CCCS(=O)c1ccc2nc(NC(=O)OC)[nH]c2c1` (stereo not drawn), the activation [1] was -21.8% and -4.96%, the Potency [2] was “inactive” and the Potency [3] was 26.3 µM (active). For the same compound, the Potency [4] was 23.5 µM (active), the Potency [5] was 8.33 µM (active) and the Potency [6] was 11.8 µM (active).
With `COc1cc(N2CCN(C)CC2)ccc1Nc1nccc(-c2cn(C)c3cnccc23)n1` the Potency [1] was 26.9 µM (active), the Potency [2] was “inactive” and the Potency [7] was 20.9 µM (active). The Potency [3] was 14.8 µM (active), the Potency [4] was 0.372 µM (active) and the Potency [8] was 13.2 µM (active). For the same compound, the Potency [9] was 6610 nM (active), the Potency [5] was 13.2 µM (active) and the Potency [6] was 14.8 µM (active).
With `COc1ccc2cc(C(C)C(=O)Oc3ccc(C(N)=S)cc3)ccc2c1` (stereo not drawn) the activation [1] was -3.34%, the Potency [10] was “inactive” and the Potency [11] was “inactive”.
With `O=C(/C=C/C=C/c1ccc2c(c1)OCO2)N1CCCCC1` the activation [1] was -7.63%, the Potency [2] was “inactive” and the Potency [3] was 18.6 µM (active). The Potency [8] was “inactive”, the Potency [9] was “inactive” and the Potency [5] was “inactive”. The Potency [6] was “inactive”.
In the case of `Cc1cc(NC(=O)Nc2ccc(F)c(F)c2)n(-c2ccccc2)n1`, the activation [1] is reported as -15.8%, the Potency [10] is reported as “inactive” and the Potency [11] is reported as “inactive”.
In the case of `C/C=C/C=C/C(CC(=O)O)Nc1ccc(C=O)cc1` (stereo not drawn), the activation [1] is reported as -13.7%, the Potency [12] is reported as 12.7 µM (active) and the Potency [11] is reported as “inactive”. For the same compound, the Potency [13] was 2.01 µM (active).
For `O=C(/C=C/c1cccc(S(=O)(=O)Nc2ccccc2)c1)NO`, the Potency [1] was 5.44 µM (active), the Potency [2] was “inactive” and the Potency [7] was 0.263 µM (active). The Potency [3] was 0.742 µM (active), the Potency [4] was 0.296 µM (active) and the Potency [8] was 0.934 µM (active). For the same compound, the Potency [9] was 742 nM (active), the Potency [5] was 0.934 µM (active) and the Potency [6] was 1.05 µM (active).
With `COc1ccccc1C(=O)Nc1cc2c(cc1N1CCCC1)n(C)c(=O)n2C` the activation [1] was -44.7%, the Potency [2] was “inactive” and the Potency [4] was 16.6 µM (active). For the same compound, the Potency [8] was 26.3 µM (active).
In the case of `c1nc2nc(Nc3ccc(N4CCOCC4)cc3)nc(NC3CCCCC3)c2[nH]1`, the activation [1] is reported as -34%, the Potency [2] is reported as “inactive” and the Potency [7] is reported as 4.17 µM (active). For the same compound, the Potency [3] was 3.32 µM (active), the Potency [4] was 0.372 µM (active) and the Potency [8] was 1.48 µM (active). The Potency [6] was 2.63 µM (active).
For `Cc1c(CN2CCN(S(C)(=O)=O)CC2)sc2c(N3CCOCC3)nc(-c3cnc(N)nc3)nc12`, the activation [1] was -10.7%, the Potency [2] was “inactive” and the Potency [3] was 0.59 µM (active). The Potency [4] was 1.32 µM (active), the Potency [8] was 1.66 µM (active) and the Potency [9] was 186 nM (active). For the same compound, the Potency [5] was 0.59 µM (active).
In the case of `O=c1c(-c2ccc(O)cc2)coc2cc(O[C@@H]3O[C@H](CO)[C@H](O)[C@H](O)[C@H]3O)ccc12`, the activation [1] is reported as 8.65% and the Potency [10] is reported as “inactive”.
For `COc1ccc(Cn2ccc3ccc(C(=O)NO)cc32)cc1`, the activation [1] was 20.3% and -6.7%, the Potency [2] was “inactive” and the Potency [4] was 20.9 µM (active). For the same compound, the Potency [6] was 18.6 µM (active).
In the case of `Cn1nc(-c2ccc(C(F)(F)F)cc2)nc2c(=O)n(C)c(=O)nc1-2`, the Potency [1] is reported as 4.78 µM (active) and the Potency [10] is reported as 2.51 µM (active).
With `N#C/C(=C\c1ccc(O)c(O)c1)C(=O)Nc1ccccc1` the activation [1] was -12.1% and the Potency [12] was 2.25 µM (active).
With `NC1(c2ccc(-c3nc4ccn5c(=O)[nH]nc5c4cc3-c3ccccc3)cc2)CCC1` the activation [1] was 26.3% and 14.1% and 3.82%, the Potency [2] was “inactive” and the Potency [7] was 20.9 µM (active). For the same compound, the Potency [3] was 16.6 µM (active), the Potency [4] was 13.2 µM (active) and the Potency [8] was 7.42 µM (active). The Potency [9] was 14800 nM (active), the Potency [5] was 18.6 µM (active) and the Potency [6] was 18.6 µM (active).
In the case of `Cc1csc(N(C(=O)CSc2ccc(-c3ccccc3)nn2)C2CC2)n1`, the activation [1] is reported as 10.5% and the Potency [10] is reported as 2.82 µM (active).
In the case of `Cc1ccc([N+](=O)[O-])cc1S(=O)(=O)N(C)/N=C/c1cnc2ccc(Br)cn12`, the Potency [1] is reported as 0.213 µM (active), the Potency [2] is reported as “inactive” and the Potency [7] is reported as 0.166 µM (active). For the same compound, the Potency [3] was 0.235 µM (active), the Potency [4] was 0.0417 µM (active) and the Potency [9] was 166 nM (active). The Potency [5] was 0.166 µM (active) and the Potency [6] was 0.186 µM (active).
In the case of `Cc1cc(O)cc(Oc2cc(C)c(C(=O)O)c(O)c2)c1`, the activation [1] is reported as -7.63%, the Potency [12] is reported as 22.5 µM (active) and the Potency [13] is reported as 17.9 µM (active).
In the case of `C=CC(=O)Nc1cccc(Oc2nc(Nc3ccc(N4CCN(C)CC4)cc3OC)ncc2Cl)c1`, the Potency [1] is reported as 19.3 µM (active) and 30.1 µM (active), the Potency [2] is reported as “inactive” and the Potency [7] is reported as 20.9 µM (active). The Potency [4] was 4.68 µM (active), the Potency [8] was 9.34 µM (active) and the Potency [5] was 14.8 µM (active). For the same compound, the Potency [6] was 16.6 µM (active).
For `CC(C(=O)O)c1ccc2c(c1)[nH]c1ccc(Cl)cc12` (stereo not drawn), the activation [1] was 8.47% and -3.82%, the Potency [12] was 15.9 µM (active) and the Potency [10] was “inactive”. The Potency [14] was 6.34 µM (active) and the Potency [11] was “inactive”.
For `COc1cc(O)c2c(c1)/C=C/C[C@H](O)[C@H](O)C(=O)/C=C\C[C@H](C)OC2=O`, the Potency [1] was 10.7 µM (active), the Potency [12] was 5.04 µM (active) and the Potency [14] was 5.04 µM (active).
With `CCCCOc1ccc(C(=O)Nc2ccc(F)cc2F)cc1` the activation [1] was -9.74% and -2.39%, the Potency [2] was “inactive” and the viability [7] was 103%. The Potency [3] was “inactive”, the Potency [8] was “inactive” and the Potency [5] was “inactive”. For the same compound, the Potency [6] was “inactive”.
